# VDR inhibitor – inhibitors of human vitamin D receptor | 400,000 tested, 0.93% active | Potency, µM, most hits filed as inhibitors | VDR-SRC2-3 peptide fluorescence polarization, 2 h
#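 FP read-out; VDR + SRC2-3 coactivator peptide; 23 nl compound by pintool; 2 h RT incubation; reagents held at 4 deg C, protected from light.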
# HP1b chromo inh – HP1-beta chromodomain-methylated histone interaction inhibition; P83916; AlphaScreen HP1-beta / biotin-H3K9me3 peptide binding; Potency, µM (top dose mostly 114 µM), usual class: inhibitors; 390,000 tested, 0.56% active; AID 540317; further: nearly all actives have a fitted effect of over 70% in size
#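 AlphaScreen: HP1-beta (50 nM) preformed 30 min with biotin-H3(1-18)K9me3 peptide (50 nM) in PBS pH 7.4, 0.01% Tween-20. Compound added for 30 min at RT, then streptavidin donor/nickel chelate acceptor beads (10 ug/mL) for 30 min.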
# JMJD2A Tudor – inhibitors of human JMJD2A Tudor domain. O75164. AlphaScreen JMJD2A-Tudor / H3K4me3 peptide binding. Potency, µM (doses to about 114 µM), usual class: inhibitors. 390,000 tested, 4.4% active. AID 504339; further: nearly all actives have a fitted effect of over 50% in size
# G9a block – inhibitors of human histone lysine methyltransferase G9a | 350,000 tested, 8.8% active | Potency, µM (highest dose often 102 µM), actives largely listed as inhibitors | G9a H3K9 monomethylation, AlphaScreen, 2 h; further: nearly all actives have a fitted effect of over 75% in size
#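 Readings reflect AlphaScreen signal from monomethyl-H3K9 antibody detection. HMT at 20 nM; substrate b-H3K9 500 nM; cofactor SAM 20 uM; 2 h RT reaction; compounds tested as titrations in qHTS with 15 min preincubation.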
# PLK1 PBD inh – PLK1 (human) polo-box domain binding inhibition. P53350. Plk1 PBD binding of FITC phosphopeptide, fluorescence polarization. Potency, µM, actives largely listed as inhibitors. 360,000 tested, 2.8% active; further: series mostly up to about 57 µM; nearly all actives have a fitted effect of over 65% in size
# BAZ2B inh – blocks human BAZ2B; AlphaScreen BAZ2B-H3K14Ac peptide displacement; AID 504333; Q9UIF8; 360,000 tested, 4.4% active; Potency, µM (doses to about 114 µM), hits mostly inhibitors; further: nearly all actives have a fitted effect of over 60% in size
# Target sequence (Q9UIF8 whole entry, looked up): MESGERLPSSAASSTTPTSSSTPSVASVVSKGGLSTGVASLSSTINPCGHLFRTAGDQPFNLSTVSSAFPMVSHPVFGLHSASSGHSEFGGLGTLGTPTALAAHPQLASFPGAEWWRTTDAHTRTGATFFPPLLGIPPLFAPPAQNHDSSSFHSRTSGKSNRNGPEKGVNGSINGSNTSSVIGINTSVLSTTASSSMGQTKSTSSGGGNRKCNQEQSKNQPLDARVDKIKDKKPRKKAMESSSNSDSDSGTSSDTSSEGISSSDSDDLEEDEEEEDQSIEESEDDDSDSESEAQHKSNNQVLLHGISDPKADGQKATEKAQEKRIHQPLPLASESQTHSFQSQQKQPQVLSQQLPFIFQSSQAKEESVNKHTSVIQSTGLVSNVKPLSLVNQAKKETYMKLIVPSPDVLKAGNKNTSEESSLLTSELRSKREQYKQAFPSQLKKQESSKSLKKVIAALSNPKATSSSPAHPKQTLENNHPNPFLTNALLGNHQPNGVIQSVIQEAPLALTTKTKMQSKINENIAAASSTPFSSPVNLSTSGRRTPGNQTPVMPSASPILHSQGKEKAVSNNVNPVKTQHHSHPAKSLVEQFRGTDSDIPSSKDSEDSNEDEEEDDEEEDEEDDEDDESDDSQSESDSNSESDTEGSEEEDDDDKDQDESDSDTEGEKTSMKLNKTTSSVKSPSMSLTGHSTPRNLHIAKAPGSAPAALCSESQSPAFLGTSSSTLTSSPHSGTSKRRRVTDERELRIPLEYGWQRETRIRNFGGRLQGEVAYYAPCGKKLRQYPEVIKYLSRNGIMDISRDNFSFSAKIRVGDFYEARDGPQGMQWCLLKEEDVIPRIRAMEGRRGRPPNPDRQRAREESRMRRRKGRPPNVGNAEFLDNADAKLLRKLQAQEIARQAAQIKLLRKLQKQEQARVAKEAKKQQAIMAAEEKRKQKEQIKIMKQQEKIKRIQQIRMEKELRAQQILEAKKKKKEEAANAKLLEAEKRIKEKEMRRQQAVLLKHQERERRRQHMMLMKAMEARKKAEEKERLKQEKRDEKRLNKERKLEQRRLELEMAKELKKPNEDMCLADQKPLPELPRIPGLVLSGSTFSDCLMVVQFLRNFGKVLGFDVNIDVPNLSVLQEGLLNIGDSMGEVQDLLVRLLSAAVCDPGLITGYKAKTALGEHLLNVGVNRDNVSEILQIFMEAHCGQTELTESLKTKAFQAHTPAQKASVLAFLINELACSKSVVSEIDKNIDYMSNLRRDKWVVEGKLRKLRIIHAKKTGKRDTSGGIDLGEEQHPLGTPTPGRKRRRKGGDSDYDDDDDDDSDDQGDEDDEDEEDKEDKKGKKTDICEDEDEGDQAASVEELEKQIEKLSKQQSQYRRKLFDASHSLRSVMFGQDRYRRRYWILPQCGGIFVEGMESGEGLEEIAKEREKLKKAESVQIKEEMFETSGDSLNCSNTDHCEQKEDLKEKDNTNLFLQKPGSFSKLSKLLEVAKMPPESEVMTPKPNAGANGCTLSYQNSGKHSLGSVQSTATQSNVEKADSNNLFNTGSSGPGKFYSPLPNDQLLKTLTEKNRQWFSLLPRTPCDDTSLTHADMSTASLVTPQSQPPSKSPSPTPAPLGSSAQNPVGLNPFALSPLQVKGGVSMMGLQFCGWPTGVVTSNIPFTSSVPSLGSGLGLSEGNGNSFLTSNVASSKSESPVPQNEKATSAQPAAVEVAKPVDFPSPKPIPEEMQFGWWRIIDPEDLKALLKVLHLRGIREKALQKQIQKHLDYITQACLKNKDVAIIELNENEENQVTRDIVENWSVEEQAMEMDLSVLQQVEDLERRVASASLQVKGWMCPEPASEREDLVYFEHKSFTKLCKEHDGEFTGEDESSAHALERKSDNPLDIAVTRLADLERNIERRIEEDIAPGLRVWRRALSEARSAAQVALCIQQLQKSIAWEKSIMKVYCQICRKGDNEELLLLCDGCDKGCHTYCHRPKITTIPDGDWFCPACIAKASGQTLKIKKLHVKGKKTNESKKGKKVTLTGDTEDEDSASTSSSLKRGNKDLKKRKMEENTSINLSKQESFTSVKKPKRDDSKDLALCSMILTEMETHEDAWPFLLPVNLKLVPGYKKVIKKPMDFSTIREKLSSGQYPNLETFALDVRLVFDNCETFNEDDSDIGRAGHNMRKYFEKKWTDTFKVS
#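 AlphaScreen displacement of biotin-H3(5-23)K14Ac peptide (50 nM final) from BAZ2B (50 nM final) in PBS pH 7.4, 0.01% Tween-20; complex preformed 30 min RT, then compounds (top 110 uM) 30 min RT, beads 20 min dark.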
# A number is an active result; 0 = inactive; ? = inconclusive; - = not tested or not shown; [ ] = remark or other dose. Hits are enriched below; roughly 11% of the tested compounds scored in any of these assays. The call rests on the fitted dose curve; in most records, active means well fitted curve in the direction sought with a large enough effect; inconclusive means small, poorly fitted or top-dose-only effect, or another doubt; inactive means no such curve, though single readings can be large; an effect the other way counts as inactive or inconclusive.
SMILES,VDR inhibitor,HP1b chromo inh,JMJD2A Tudor,G9a block,PLK1 PBD inh,BAZ2B inh
O=C(Nc1cc(S(=O)(=O)N2CCOCC2)ccc1O)c1ccc2c(c1)S(=O)(=O)c1ccccc1C2=O,?,?,?,4.5µM,11µM,?
Cc1ccc(C(C(=O)NC2CCCC2)N(C(=O)c2csnn2)c2ccccc2)o1 (stereo not drawn),0,0,0,0,0,0
Cc1nc2nc(NC(=O)c3ccco3)[nH]n2c(=O)c1C,0,0,0,?,0,0
CNc1n[nH]c(=S)s1,?,25µM,5µM,3.5µM,0,0
O=C(N/N=C/c1cc(Br)cc(Br)c1O)c1cccc(N2CCCC2=O)c1,0,0,89µM,0,0,?
CCn1c(SCC(=O)c2ccc3c(c2)OCCO3)nnc1C(C)C,0,0,0,44.7µM,0,0
Cc1c(C)[n+](=O)c2c(n1[O-])CCC2,0,0,0,0,0,0
COc1ccc(NC(=O)CSc2nc3ccccc3nc2N2CCOCC2)c(OC)c1,0,0,?,0,0,0
S=c1[nH]nc(-c2ccccn2)n1/N=C/c1c(Cl)cccc1Cl,0,0,3.55µM,1.78µM,0,22.4µM
Cc1c(NC(=O)c2cc3ccccc3o2)cccc1-c1nc2ccccc2o1,0,0,0,0,-,0
CC(=O)OC1=CN(Cc2ccccc2)S(=O)(=O)c2ccccc21,0,0,0,0,-,0
COC(=O)c1ccc(/C=N/Nc2nc(-c3ccccc3)cs2)cc1,0,0,0,?,0,0
Cc1ccccc1NC(=O)CCS(=O)(=O)c1ccc(Br)s1,0,0,0,45µM,0,?
CC(C)CC(=O)Nc1ccc(C(=O)CN2CCC(C)CC2)cc1,0,0,0,10µM,0,0
CCCNS(=O)(=O)c1ccc(-n2cnnn2)c(OC)c1,0,0,0,0,0,0
COc1ccc(Br)c(C(=O)N(C)CC(=O)Nc2ccc(N3CCOCC3)cc2)c1,0,0,0,20µM,0,0
Nc1cccc2c1C(=O)N(C(=O)/C=C/c1cccc(F)c1)C2=O,39.8µM,0,0,?,?,0
N#Cc1c(N2CCCC(O)C2)nc(N)c2c(N)nc3c(c12)CC(=O)N3C12CC3CC(CC(C3)C1)C2 (stereo not drawn),?,?,56µM,?,0,?
O=C(NCc1ccccc1Cl)c1cnc2n(c1=O)CCS2,0,0,0,56.2µM,0,0
O=C(NC(=S)N1CCCCC1)c1csc([N+](=O)[O-])c1,0,0,0,25µM,?,0
COc1ccc(C(CCN2CCCC(C)C2)c2c(OC)cc(OC)c3c(-c4ccccc4)cc(=O)oc23)cc1 (stereo not drawn),0,0,?,0[12.7 µM],0,0
CC(Oc1ccc2c(-c3ccccc3)cc(=O)oc2c1)C(=O)NC(Cc1c[nH]c2ccc(O)cc12)C(=O)O (stereo not drawn),0,0,?,-,0,?
O=C(CNCCc1ccc(Cl)cc1Cl)NCc1ccco1,0,0,0,?,0,0
Cc1ccc(C(C)C)cc1S(=O)(=O)NC1CC(C)(C)NC(C)(C)C1,0,0,0,0,0,0
O=C(CN1C(=O)c2ccccc2C1=O)NCc1ccccn1,0,0,0,0[12.7 µM],0,0
SMILES,VDR inhibitor,HP1b chromo inh,JMJD2A Tudor,G9a block,PLK1 PBD inh,BAZ2B inh
CC(C)(C)OC(=O)Cc1nnc(-c2nc3ccccc3[nH]2)s1,-,-,0,-,-,-
O=C(COc1ccccc1)Nc1ccncc1Cl,0,0,0,0,0,0
OC1CCCN(CC(O)COC(c2ccc(F)cc2)c2ccc(F)cc2)C1 (stereo not drawn),0,0,10µM,44.7µM,0,50.1µM
CC(=O)c1sc(N/N=C\c2ccccc2O)nc1C,0,0,0,0[12.7 µM],0,0
COc1ccccc1-c1nccc(Nc2ccc(F)cc2)n1,50.1µM,-,-,0[0.501 µM],-,-
CCN1CCN(S(=O)(=O)c2ccc(C(C)(C)C)cc2)CC1,0,0,0,0,0,0
Oc1c(N=NC(=S)Nc2ccccc2F)c2ccccc2n1Cc1ccccc1F,0,?,?,11µM,0,0

# Source: PubChem
